The values below come from publication PMC7819943, “Rice protein-binding microarrays: a tool to detect cis-acting elements near promoter regions in rice”.

Over roughly 35,000 sequences, “fluorescence intensity (a.u.)” has its median near 10,000; the highest 2% begin near 52,000. The full list was thinned out, with the highest values kept by preference.

The assay concerns the target T1, OsWOX13 (Oryza sativa, UniProt Q5QMM3 1-267).
T1 sequence: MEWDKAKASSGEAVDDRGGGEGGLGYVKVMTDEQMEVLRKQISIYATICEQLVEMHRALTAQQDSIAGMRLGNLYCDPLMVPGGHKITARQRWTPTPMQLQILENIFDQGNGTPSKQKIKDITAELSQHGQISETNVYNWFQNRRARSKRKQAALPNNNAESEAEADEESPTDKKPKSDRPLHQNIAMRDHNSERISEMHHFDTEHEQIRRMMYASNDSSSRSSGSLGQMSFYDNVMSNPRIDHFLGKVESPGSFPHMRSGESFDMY
Description: protein-binding microarray (RPBM); PBS, 2% BSA, 51.3 ng/ul salmon testes DNA, 50 uM zinc acetate, 200 nM TF, 25 C, 1 h; high values mean tight binding. Conditions: protein: recombinant; tags: N-terminal polyhistidine and DsRed monomer fusion (pET32a); label: CyDye5-dUTP incorporated in the synthesized complementary strand; 3' TTTTT single-stranded linker to array surface; dsDNA, one strand shown. The procedure, abridged: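 A custom Agilent array was converted to double-stranded form by primer extension with Cy5-dUTP and blocked with 2% BSA. Protein at 200 nM in PBS with 2% BSA, salmon testes DNA and 50 µM zinc acetate was applied for 1 h at 25 °C, followed by washing. The proteins were polyhistidine–DsRed N-terminal fusions of transcription factors, expressed in E. coli BL21-CodonPlus and Ni–NTA-purified. The binding signal is per-feature fluorescence intensity (arbitrary units) from an Axon 4000B scanner.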
Consider “ATAATTGGTAAAGATGGATTCAAAATATTATTAATAATTGCGGAGTCACCTAGTGCAG”, for which the binding signal was 26200 fluorescence intensity (a.u.). In the case of “TATTTTGGACCCATGATAGATTGATTTAGAACATGCGGAGCGGAGTCACCTAGTGCAG”, the binding signal was 11400 fluorescence intensity (a.u.).

For the sequence “GCCTAATTAATCCGTCATTAGCAAATGTTTATTGTAGCACCGGAGTCACCTAGTGCAG”, the binding signal is 38200 fluorescence intensity (a.u.). On to “AGCTAGCTTTGACTAATCAATCAGCAGCTAATTTCAGTCTCGGAGTCACCTAGTGCAG”, for which the binding signal is 13700 fluorescence intensity (a.u.).

“ACGGTAATTAACGTTGATTACCATAATTAGCGGCGCATTGCGGAGTCACCTAGTGCAG”: the binding signal was 65200 fluorescence intensity (a.u.). To “CAACACATGATTGCCGGGCTTTCTTCCCTCTCGTCCTGAGCGGAGTCACCTAGTGCAG” belongs 32000 fluorescence intensity (a.u.); to “CACATCAACCTGCACCAATCATGCCATCGAGATCACAACACGGAGTCACCTAGTGCAG”, 3970 fluorescence intensity (a.u.); to “TTTTAGTAAATTAATAAATATTTATTTTGTTATTTAATACCGGAGTCACCTAGTGCAG”, 13200 fluorescence intensity (a.u.). To “TTTAATCACTAATTAATTGTTGATTAGCGGCAAGTGTGACCGGAGTCACCTAGTGCAG” belongs 63800 fluorescence intensity (a.u.); to “TCCGTGATTAGCCATAAGTGCTACAGTAACCCACATGTGCCGGAGTCACCTAGTGCAG”, 35800 fluorescence intensity (a.u.); to “CCCGATTGACAAGCTGACTCAGCATGGAGGGACCCACATGCGGAGTCACCTAGTGCAG”, 37700 fluorescence intensity (a.u.).

In the case of “GCCACTAAATTAATCCGGTGATTGATCATGTGTGGAAGCACGGAGTCACCTAGTGCAG”, the binding signal was 54200 fluorescence intensity (a.u.). Under “TTTGATTCTTTTAAATTAAATAATTTTAAAGTCATTGATACGGAGTCACCTAGTGCAG” stands 21100 fluorescence intensity (a.u.); under “ATGACTGATTTATGACAGCCGTGCATGTGTATTTGTGTACCGGAGTCACCTAGTGCAG”, 55500 fluorescence intensity (a.u.). To “ATCCTTTTCTCCTTTTCTCGCAAAATCTCCAAAACCGCTTCGGAGTCACCTAGTGCAG” belongs 65500 fluorescence intensity (a.u.); to “GAGTACAGATGAAATTTGTAGAAATTGGAATGGTCATGTACGGAGTCACCTAGTGCAG”, 3810 fluorescence intensity (a.u.). To “TATAATTGAATAAATTTTCATATTATATTTATCTTGTGTTCGGAGTCACCTAGTGCAG” belongs 63100 fluorescence intensity (a.u.); to “CATTGTCATCCTGAGTAGATTGCCAATTATATGGGTTTGGCGGAGTCACCTAGTGCAG”, 6170 fluorescence intensity (a.u.); to “AAAAGAATAATTTATTGTCTTGTTCAGTTAATCCCTCCCTCGGAGTCACCTAGTGCAG”, 3330 fluorescence intensity (a.u.).

As for “GCTAATTAAGTCCATTGCACATAGATCGATATGTGTACACCGGAGTCACCTAGTGCAG”, the binding signal is 27700 fluorescence intensity (a.u.).

Regarding “ATTTACCGCAACTGTAATTGAGATGGTTTTGAGATTTCATCGGAGTCACCTAGTGCAG”, the binding signal is 6850 fluorescence intensity (a.u.). With “TTTATCAAATTATCGTTTGTGTACTCTAGCTGGTCCTGGACGGAGTCACCTAGTGCAG”, the binding signal is 3870 fluorescence intensity (a.u.). To “TTAATAATTATTGTAAAATTTAATTTATATTTATTTGAATCGGAGTCACCTAGTGCAG” belongs 22600 fluorescence intensity (a.u.); to “CAAATTCCAATCATCTCCAAAACCACTTCGCAAATAAATTCGGAGTCACCTAGTGCAG”, 17900 fluorescence intensity (a.u.). To “CATAAATTTTCCGTGCCAACTTTGATCATCCGTTTTATTTCGGAGTCACCTAGTGCAG” belongs 5660 fluorescence intensity (a.u.). Under “GACTTGACTAATTGATTTGTGTAGATTTCTAAAAGCAAGGCGGAGTCACCTAGTGCAG” stands 58600 fluorescence intensity (a.u.); under “GACAAATTATGGCATTTTAAAATCCAAAATATGGAAAGGGCGGAGTCACCTAGTGCAG”, 14600 fluorescence intensity (a.u.). For the sequence “CCTAATTAGTCCATGATTAGTCATAAGTACTACAATAACCCGGAGTCACCTAGTGCAG”, the binding signal was 33900 fluorescence intensity (a.u.).

As to “CGTTAATCGTTGTGATTGATGTCGGATATGTTTGCCACCACGGAGTCACCTAGTGCAG”, the binding signal is 58600 fluorescence intensity (a.u.).

Turning to “GTTATGATTAATTGCGCCATTAGGATATTAATTAATCTGGCGGAGTCACCTAGTGCAG”, the binding signal was 54500 fluorescence intensity (a.u.). For the sequence “ACATTCATATTGATGTTAATGATTCTAGACATATATATCTCGGAGTCACCTAGTGCAG”, the binding signal is 4710 fluorescence intensity (a.u.).

On to “CATATGACCAGTTTAACTGCCATCATGCAGACACACAGGACGGAGTCACCTAGTGCAG”, for which the binding signal is 3410 fluorescence intensity (a.u.). To “AAAACAGTTTGATTAGCTTTCTGTCGAATCTGTCATGCATCGGAGTCACCTAGTGCAG” belongs 16500 fluorescence intensity (a.u.). To “ATCTCCAAAATTTTAAATTTTAATTAAAACCTAACTTACACGGAGTCACCTAGTGCAG” belongs 6930 fluorescence intensity (a.u.).

On to “GCCAAATTGACAGAGTTACCTCGCTATATAAGGCTGCCCACGGAGTCACCTAGTGCAG”, for which the binding signal was 57600 fluorescence intensity (a.u.). Under “TAACAAACTATTCCTAATTAATAGATAAACTGCCATGCCGCGGAGTCACCTAGTGCAG” stands 8390 fluorescence intensity (a.u.).

Turning to “ATTAACCAGTATTAATAATTGAGGGACGTTGTATACTGGGCGGAGTCACCTAGTGCAG”, the binding signal was 20500 fluorescence intensity (a.u.). To “TATAATTGTTACTGTTAATTGAGGTGGGAAATACCAGGTGCGGAGTCACCTAGTGCAG” belongs 53500 fluorescence intensity (a.u.); to “TTAATTGTTTTATCCTATTAATTGGTAGAAGCGGTATTTTCGGAGTCACCTAGTGCAG”, 26700 fluorescence intensity (a.u.); to “ACGGTGTGATTAATTACGTCGCGATCATGTTGTGCTAATCCGGAGTCACCTAGTGCAG”, 32500 fluorescence intensity (a.u.). To “GGATTAATAGATAGTCTGACTTTTCTGATAACTATTTAAGCGGAGTCACCTAGTGCAG” belongs 28400 fluorescence intensity (a.u.); to “TGCAGTGATAATTTAGGATTATTTAAGATTTGCACAGTGGCGGAGTCACCTAGTGCAG”, 12500 fluorescence intensity (a.u.); to “CATAATTAGCGGTTGATTACTGTAGCATCACTGTAACAAACGGAGTCACCTAGTGCAG”, 29600 fluorescence intensity (a.u.). To “GCTGATTGATTCATTCTGATCTGAACATATAGACAACCATCGGAGTCACCTAGTGCAG” belongs 54700 fluorescence intensity (a.u.); to “CTAGACATATATATTTATCTAGATTCATTAACATCCATATCGGAGTCACCTAGTGCAG”, 5320 fluorescence intensity (a.u.); to “TTAATTCTATCTAGTAGTAGAGTTAGTTATTTATATATTACGGAGTCACCTAGTGCAG”, 5310 fluorescence intensity (a.u.). With “CATATGATTAATTAAAATTTTATCATTTAGAACTTGAAAACGGAGTCACCTAGTGCAG”, the binding signal was 34800 fluorescence intensity (a.u.). Under “CATGAATTGGAAGATTTGATGCACTGATACTCCATGAAGACGGAGTCACCTAGTGCAG” stands 8060 fluorescence intensity (a.u.); under “AAACATTAATTTGTTTTATAATATATTATAAATGACTATACGGAGTCACCTAGTGCAG”, 15500 fluorescence intensity (a.u.); under “AATTGATTGGACTCCACCAACATTAAAATAGTTGTTGATGCGGAGTCACCTAGTGCAG”, 56400 fluorescence intensity (a.u.). As for “TTTAGGATTGAAGTAAACTGTAAACTATATGTCTGACCGCCGGAGTCACCTAGTGCAG”, the binding signal is 16600 fluorescence intensity (a.u.). Under “TATAAATATAATTTATCCAAAGAGCATTTATAAGGACTTCCGGAGTCACCTAGTGCAG” stands 4240 fluorescence intensity (a.u.); under “CCTGATTTCTAAAGAAAGCCGTCCGGTTTTAACTGAGTCTCGGAGTCACCTAGTGCAG”, 10100 fluorescence intensity (a.u.).

Regarding “TAATAATAATAATAATGCAAATTACCAAAATATAAGCCCACGGAGTCACCTAGTGCAG”, the binding signal was 6280 fluorescence intensity (a.u.). Take “TCTTCTGATTGCTTTCACACAAGATCCAGCAAAATTAATTCGGAGTCACCTAGTGCAG”: the binding signal is 16900 fluorescence intensity (a.u.). To “TGCCACACAAATTTTGCAAAATTTGTGATATGCCACCTGACGGAGTCACCTAGTGCAG” belongs 6080 fluorescence intensity (a.u.); to “AATCAACTAACTAATCATGGGATTAACCAAAACTAATTCTCGGAGTCACCTAGTGCAG”, 3800 fluorescence intensity (a.u.).

Turning to “CATGATTAATCAAGTTAATTATTATACACTAAATATTGGACGGAGTCACCTAGTGCAG”, the binding signal is 59600 fluorescence intensity (a.u.). Take “GCCATATGATTATTTAATCTGATCCGGAGGATTAAACAAGCGGAGTCACCTAGTGCAG”: the binding signal was 14100 fluorescence intensity (a.u.). To “GCCTGATTATCCATTGTTCATCCTGCCATATTGATTTCAGCGGAGTCACCTAGTGCAG” belongs 30300 fluorescence intensity (a.u.); to “CTGCAACTAAATTTTAGGATTAATTTAAGGAACTTTCGGGCGGAGTCACCTAGTGCAG”, 11300 fluorescence intensity (a.u.).
